# Assay results: PubChem BioAssay (EPA / NIEHS)
# Results filed as inconclusive are left out. The source made the active and inactive calls. The calls were made as follows, unless noted: active = hit-call score of the fitted dose curve at least 0.9, where 1 is the maximum; inactive = score below 0.9.
# Tests used:
# [1] = BSK_LPS_PGE2: BioMAP Diversity Plus: LPS Assay for Prostaglandin E2 (PGE2) Biomarker Activity (AID 2283082); conditions: primary human HUVEC with PBMC; actives raise or lower the signal;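 as to AC50: secreted prostaglandin E2 measured by ELISA in LPS-stimulated co-culture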
# Procedure, shortened: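 ELISA read-out of PGE2 from human umbilical vein endothelial cells co-cultured with peripheral blood mononuclear cells under LPS, 24 h post-dose. Gain or loss of signal scored relative to DMSO baseline.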
# [2] = read-out: Macrophage colony-stimulating factor (MCSF), CSF1 (gene 1435); assay: BSK_LPS_MCSF: BioMAP Diversity Plus: LPS Assay for Macrophage colony-stimulating factor (MCSF) Biomarker Activity (AID 2283083); conditions: primary human HUVEC with PBMC; actives raise or lower the signal
# Procedure, shortened: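 Bidirectional fit versus DMSO of ELISA-measured M-CSF in co-cultured human umbilical vein endothelial cells and PBMC, sampled 24 h after dosing.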
# [3] = read-out: Tissue Factor, F3 (gene 2152); assay: BSK_LPS_TissueFactor: BioMAP Diversity Plus: LPS Assay for Tissue Factor Biomarker Activity (AID 2283084); conditions: primary human HUVEC with PBMC; actives raise or lower the signal
# Procedure, shortened: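 Read-out: CD142 ELISA, 24 h. System: LPS-driven human endothelial/PBMC co-culture. Analysis: up- or down-signal fitted against DMSO.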
# [4] = read-out: Tumor necrosis factor (Homo sapiens) (UniProt P01375); assay: BSK_LPS_TNFa: BioMAP Diversity Plus: LPS Assay for Tumour Necrosis Factor alpha (TNFa) Biomarker Activity (AID 2283085); conditions: primary human HUVEC with PBMC; actives raise or lower the signal;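 as to AC50: TNFa protein level quantified by ELISA in the co-culture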
# Procedure, shortened: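 HUVEC/PBMC co-culture, LPS-stimulated; 24 h post-dose; TNFa by ELISA; gain or loss of signal fitted bidirectionally vs DMSO baseline.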
# [5] = read-out: Vascular cell adhesion molecule 1 (VCAM1), VCAM1 (gene 7412); assay: BSK_LPS_VCAM1: BioMAP Diversity Plus: LPS Assay for Vascular cell adhesion molecule 1 (VCAM1) Biomarker Activity (AID 2283086); conditions: primary human HUVEC with PBMC; actives raise or lower the signal
# Procedure, shortened: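 ELISA read-out of VCAM-1 at 24 h post-dosing in an LPS-driven HUVEC/PBMC primary human co-culture; gain or loss of signal fitted bidirectionally against DMSO baseline. Cytotoxicity tracked in parallel cultures by SRB total-protein staining.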
# [6] = read-out: CD38, CD38 (gene 952); assay: BSK_SAg_CD38: BioMAP Diversity Plus: SAg Assay for CD38 Biomarker Activity (AID 2283087); conditions: primary human HUVEC with PBMC; actives raise or lower the signal
# Procedure, shortened: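 Measures CD38 on a human endothelial/PBMC co-culture driven by SEB and TSST-1, 24 h after compound exposure, using ELISA with fluorescence detection; DMSO defines baseline for bidirectional curve fitting.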
# [7] = read-out: CD40, CD40 (gene 958); assay: BSK_SAg_CD40: BioMAP Diversity Plus: SAg Assay for CD40 Biomarker Activity (AID 2283088); conditions: primary human HUVEC with PBMC; actives raise or lower the signal
# Procedure, shortened: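 Endpoint derived by fitting increases or decreases versus DMSO controls. CD40 is detected by fluorescence ELISA in a human vascular co-culture of endothelium and PBMC at 24 h.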
# [8] = read-out: CD69, CD69 (gene 969); assay: BSK_SAg_CD69: BioMAP Diversity Plus: SAg Assay for CD69 Biomarker Activity (AID 2283089); conditions: primary human HUVEC with PBMC; actives raise or lower the signal;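 as to AC50: cell surface CD69 protein quantified by ELISA with fluorescence detection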
# Procedure, shortened: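 HUVEC co-cultured with PBMC were dosed with chemical, and CD69 was measured by ELISA with fluorescence read-out 24 h later. Bidirectional curve fitting used DMSO as negative control and activity baseline.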
# [9] = read-out: Monocyte Chemoattractant Protein-1 (MCP1), CCL2 (gene 6347); assay: BSK_SAg_MCP1: BioMAP Diversity Plus: SAg Assay for Monocyte Chemoattractant Protein-1 (MCP1) Biomarker Activity (AID 2283090); conditions: primary human HUVEC with PBMC; actives raise or lower the signal
# Procedure, shortened: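 Values derive from bidirectional fitting of ELISA-measured MCP1 against DMSO controls. Readings were taken 24 h after dosing human vascular endothelial cells co-cultured with peripheral blood mononuclear cells under superantigen stimulation.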
# [10] = read-out: E-selectin (Homo sapiens) (UniProt P16581); assay: BSK_SAg_Eselectin: BioMAP Diversity Plus: SAg Assay for Eselectin Biomarker Activity (AID 2283091); conditions: primary human HUVEC with PBMC; actives raise or lower the signal
# Procedure, shortened: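 Endpoint values derive from bidirectional fitting relative to DMSO, using ELISA-measured E-selectin in a human vascular co-culture (umbilical vein endothelium plus PBMC) sampled 24 h after dosing.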
# [11] = read-out: Monokine induced gamma interferon (MIG), CXCL9 (gene 4283); assay: BSK_SAg_MIG: BioMAP Diversity Plus: SAg Assay for Monokine induced gamma interferon (MIG) Biomarker Activity (AID 2283092); conditions: primary human HUVEC with PBMC; actives raise or lower the signal
# Procedure, shortened: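 HUVEC plus human PBMC co-culture, chemicals dosed and MIG (CXCL9) quantified by ELISA at 24 h. Bidirectional curve fitting against DMSO as negative control and baseline, so both gain and loss of signal count as activity.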
# [12] = BSK_SAg_PBMCCytotoxicity: PBMC Cytotoxicity Assessment in the BioMAP Diversity Plus: SAg Assay (AID 2283093); conditions: primary human HUVEC with PBMC;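 also: PBMC viability measured as Alamar Blue reduction fluorescence at 546/580 nm; fitted both ways against DMSO so a hit may be loss or gain of signal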;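 as to AC50: PBMC superantigen activated with SEB plus TSST-1 one hour after compound addition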
# Procedure, shortened: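 Alamar Blue reduction (6 h, 546/580 nm) reports PBMC cytotoxicity after 90 h superantigen activation (SEB, TSST-1; 20 ng/mL final each) with 1 h compound pre-treatment. Gain or loss of signal fitted versus DMSO.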
# [13] = read-out: Interleukin-8 (IL8), CXCL8 (gene 3576); assay: BSK_SAg_IL8: BioMAP Diversity Plus: SAg Assay for Interleukin-8 (IL8) Biomarker Activity (AID 2283094); conditions: primary human HUVEC with PBMC; actives raise or lower the signal
# Procedure, shortened: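 HUVEC/PBMC co-culture, 24 h post-dose; IL-8 by ELISA. Gain or loss of signal fitted bidirectionally vs DMSO baseline.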
# [14] = BSK_SAg_Proliferation: Cell Proliferation Assessment in the BioMAP Diversity Plus: SAg Assay (AID 2283095); conditions: primary human HUVEC with PBMC;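 also: relative cell number as total protein by SRB absorbance in sub-confluent culture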
# Procedure, shortened: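 HUVEC/PBMC co-culture, 96-well. TCA-fixed (10%), 0.1% SRB stain, A560 at 96 h. Protein content used as viability readout; bidirectional fitting vs DMSO control.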
# [15] = molecular target: human CYP2B6, CYP2B6 (gene 1555) (UniProt P20813); assay: NVS_ADME_hCYP2B6: NovaScreen (NVS) CYP450-related Enzyme Activity (ADME) Assay for human CYP2B6 (AID 2283101; active = hit-call score of the fitted dose curve at least 0.9, where 1 is the maximum)
# Procedure, shortened: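 Recombinant human CYP2B6 with fluorogenic substrate, read by fluorescence intensity 1 h after dosing. Primary screen in duplicate at 10 uM, actives followed in concentration series; signal loss relative to acetonitrile control.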
# [16] = BSK_SAg_SRB: Viability Assessment in the BioMAP Diversity Plus: SAg Assay (AID 2283096); conditions: primary human HUVEC with PBMC;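 also: cells read one day after compound addition; hits may be either gain or loss of signal compared with DMSO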
# Procedure, shortened: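 This overt-cytotoxicity endpoint quantifies protein in human endothelial/PBMC co-cultures at 24 h using SRB absorbance (560 nm) after trichloroacetic acid fixation. Values reflect signal change from the DMSO negative control, fitted bidirectionally.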
# [17] = molecular target: human CYP2A6, CYP2A6 (gene 1548) (UniProt P11509); assay: NVS_ADME_hCYP2A6: NovaScreen (NVS) CYP450-related Enzyme Activity (ADME) Assay for human CYP2A6 (AID 2283099; active = hit-call score of the fitted dose curve at least 0.9, where 1 is the maximum)
# Procedure, shortened: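 Loss of fluorescence signal relative to acetonitrile vehicle reported CYP2A6 inhibition in a cell-free system using insect-cell-derived enzyme. Readings were taken at 0.5 h; top concentration in follow-up dose series was 20 uM.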
# [18] = molecular target: human CYP1A2, CYP1A2 (gene 1544) (UniProt P05177); assay: NVS_ADME_hCYP1A2: NovaScreen (NVS) CYP450-related Enzyme Activity (ADME) Assay for human CYP1A2 (AID 2283102; active = hit-call score of the fitted dose curve at least 0.9, where 1 is the maximum;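 also: fluorescence from turnover of a fluorogenic substrate by recombinant insect-cell CYP1A2; potency for inhibition since loss of fluorescence marks reduced CYP1A2 activity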)
# Procedure, shortened: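 Inhibition scored as decrease in fluorescent product versus acetonitrile negative control. Enzyme: insect-cell recombinant human CYP1A2, substrate-specific, cell-free. Reading at 0.5 h; 10 uM duplicate initial screen with positive and negative controls on every plate.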
# Chain of Tumor necrosis factor (Homo sapiens) (P01375 whole entry, looked up): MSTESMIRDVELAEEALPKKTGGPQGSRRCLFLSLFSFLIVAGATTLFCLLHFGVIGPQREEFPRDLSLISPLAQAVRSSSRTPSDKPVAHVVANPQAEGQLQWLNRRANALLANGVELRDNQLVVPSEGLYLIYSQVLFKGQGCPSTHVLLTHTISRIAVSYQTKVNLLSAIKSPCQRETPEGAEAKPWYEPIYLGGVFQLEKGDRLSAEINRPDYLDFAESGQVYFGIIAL
# Chain of E-selectin (Homo sapiens) (P16581 whole entry, looked up): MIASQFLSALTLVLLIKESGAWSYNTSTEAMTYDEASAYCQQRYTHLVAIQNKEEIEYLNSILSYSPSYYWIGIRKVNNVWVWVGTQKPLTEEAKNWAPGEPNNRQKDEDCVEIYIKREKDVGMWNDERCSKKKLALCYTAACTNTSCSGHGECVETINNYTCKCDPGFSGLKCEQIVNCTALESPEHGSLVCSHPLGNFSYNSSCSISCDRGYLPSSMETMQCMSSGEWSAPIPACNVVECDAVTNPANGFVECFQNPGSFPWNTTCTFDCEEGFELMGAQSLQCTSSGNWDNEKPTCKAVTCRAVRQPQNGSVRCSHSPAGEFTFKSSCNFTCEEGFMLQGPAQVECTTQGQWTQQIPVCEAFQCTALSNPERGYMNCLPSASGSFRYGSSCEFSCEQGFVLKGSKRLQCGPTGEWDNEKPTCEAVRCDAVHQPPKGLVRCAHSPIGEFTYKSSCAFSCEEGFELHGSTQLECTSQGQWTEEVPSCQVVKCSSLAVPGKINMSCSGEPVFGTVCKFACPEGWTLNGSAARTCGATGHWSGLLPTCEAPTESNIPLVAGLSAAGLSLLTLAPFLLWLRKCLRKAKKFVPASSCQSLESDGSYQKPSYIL
# Chain of human CYP2B6, CYP2B6 (gene 1555) (P20813 whole entry, looked up): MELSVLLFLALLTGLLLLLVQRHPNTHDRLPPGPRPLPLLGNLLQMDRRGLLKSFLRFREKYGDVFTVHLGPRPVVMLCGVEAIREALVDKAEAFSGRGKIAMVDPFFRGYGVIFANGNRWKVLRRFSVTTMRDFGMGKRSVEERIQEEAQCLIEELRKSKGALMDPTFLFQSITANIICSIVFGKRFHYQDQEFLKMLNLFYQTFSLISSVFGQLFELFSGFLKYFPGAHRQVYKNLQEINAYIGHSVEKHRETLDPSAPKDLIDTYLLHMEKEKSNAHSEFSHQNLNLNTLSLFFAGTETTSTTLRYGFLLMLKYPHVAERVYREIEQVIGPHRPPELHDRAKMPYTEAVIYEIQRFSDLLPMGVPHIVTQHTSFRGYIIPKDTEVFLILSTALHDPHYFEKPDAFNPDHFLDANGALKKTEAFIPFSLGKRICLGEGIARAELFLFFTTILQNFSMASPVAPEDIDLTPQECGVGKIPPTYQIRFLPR
# Chain of human CYP1A2, CYP1A2 (gene 1544) (P05177 whole entry, looked up): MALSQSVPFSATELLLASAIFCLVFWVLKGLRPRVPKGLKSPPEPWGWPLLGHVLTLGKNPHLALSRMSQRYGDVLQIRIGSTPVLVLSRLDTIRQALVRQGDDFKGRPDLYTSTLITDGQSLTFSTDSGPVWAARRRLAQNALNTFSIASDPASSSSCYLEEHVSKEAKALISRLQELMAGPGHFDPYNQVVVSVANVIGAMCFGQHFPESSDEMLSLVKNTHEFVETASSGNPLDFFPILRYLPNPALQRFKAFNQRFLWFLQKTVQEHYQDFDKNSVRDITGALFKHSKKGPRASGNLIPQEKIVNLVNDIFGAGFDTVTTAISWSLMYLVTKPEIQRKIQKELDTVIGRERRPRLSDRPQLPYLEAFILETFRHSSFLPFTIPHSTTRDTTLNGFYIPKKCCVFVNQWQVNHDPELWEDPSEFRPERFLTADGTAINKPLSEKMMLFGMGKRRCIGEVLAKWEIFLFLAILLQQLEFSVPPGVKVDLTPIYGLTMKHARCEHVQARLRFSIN
# Chain of human CYP2A6, CYP2A6 (gene 1548) (P11509 whole entry, looked up): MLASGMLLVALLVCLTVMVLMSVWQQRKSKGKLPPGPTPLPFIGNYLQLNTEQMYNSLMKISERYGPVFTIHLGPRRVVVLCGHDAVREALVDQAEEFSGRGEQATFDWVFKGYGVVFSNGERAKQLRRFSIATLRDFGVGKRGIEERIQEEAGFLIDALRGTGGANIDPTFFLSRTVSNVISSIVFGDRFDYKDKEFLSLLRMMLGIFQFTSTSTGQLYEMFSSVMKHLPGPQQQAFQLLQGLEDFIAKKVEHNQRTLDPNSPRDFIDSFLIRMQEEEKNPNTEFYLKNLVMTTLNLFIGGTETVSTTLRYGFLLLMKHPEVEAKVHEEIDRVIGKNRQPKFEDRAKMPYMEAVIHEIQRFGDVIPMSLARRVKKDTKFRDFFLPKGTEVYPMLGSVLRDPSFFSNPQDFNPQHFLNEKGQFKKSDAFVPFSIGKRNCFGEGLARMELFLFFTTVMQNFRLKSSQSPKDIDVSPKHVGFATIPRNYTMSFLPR
compound,measurement,setting,value
CCCCCCCCCCCCCCCC,outcome,[1],inactive
same,outcome,[2],inactive
same,outcome,[3],inactive
same,outcome,[4],inactive
same,outcome,[5],inactive
same,outcome,[6],inactive
same,outcome,[7],inactive
same,outcome,[8],inactive
same,outcome,[9],inactive
same,outcome,[10],inactive
same,outcome,[11],inactive
same,outcome,[12],inactive
same,outcome,[13],inactive
same,outcome,[14],inactive
COc1ccc2c(c1)c(CC(=O)O)c(C)n2C(=O)c1ccc(Cl)cc1,AC50,[1],0.148 µM (active)
same,outcome,[2],inactive
same,outcome,[3],inactive
same,outcome,[4],inactive
same,outcome,[5],inactive
same,outcome,[6],inactive
same,outcome,[7],inactive
same,outcome,[8],inactive
same,outcome,[9],inactive
same,outcome,[10],inactive
same,outcome,[11],inactive
same,outcome,[12],inactive
same,outcome,[15],inactive
Cc1ccc(Cl)cc1,outcome,[1],inactive
same,outcome,[2],inactive
same,outcome,[3],inactive
same,outcome,[4],inactive
same,outcome,[5],inactive
same,outcome,[6],inactive
same,outcome,[7],inactive
same,outcome,[8],inactive
same,outcome,[9],inactive
same,outcome,[10],inactive
same,outcome,[12],inactive
same,outcome,[13],inactive
same,outcome,[14],inactive
same,outcome,[16],inactive
CCCCC(CC)COC(=O)CC(C(=O)OCC(CC)CCCC)S(=O)(=O)O (centres undefined),outcome,[1],inactive
same,AC50,[2],31.4 µM (active)
same,AC50,[3],32 µM (active)
same,outcome,[4],inactive
same,AC50,[5],36.5 µM (active)
same,AC50,[6],35.3 µM (active)
same,AC50,[7],35.5 µM (active)
same,AC50,[8],32.1 µM (active)
same,AC50,[9],33 µM (active)
same,AC50,[10],34.1 µM (active)
same,AC50,[12],34.8 µM (active)
same,AC50,[13],33.6 µM (active)
same,AC50,[16],36.2 µM (active)
Nc1ccc2c(c1)C(=O)c1ccccc1C2=O,AC50,[1],3.36 µM (active)
same,outcome,[2],inactive
same,outcome,[3],inactive
same,AC50,[4],5.74 µM (active)
same,outcome,[5],inactive
same,outcome,[6],inactive
same,outcome,[7],inactive
same,outcome,[8],inactive
same,outcome,[9],inactive
same,outcome,[10],inactive
same,outcome,[11],inactive
same,outcome,[12],inactive
same,outcome,[13],inactive
same,outcome,[16],inactive
same,outcome,[17],inactive
same,outcome,[15],inactive
same,AC50,[18],4.65 µM (active)
COc1cc(S(=O)(=O)O)c(C)cc1N=Nc1c(O)ccc2cc(S(=O)(=O)O)ccc12,outcome,[1],inactive
same,outcome,[2],inactive
same,outcome,[3],inactive
same,outcome,[4],inactive
same,outcome,[5],inactive
same,outcome,[6],inactive
same,outcome,[7],inactive
same,outcome,[8],inactive
same,outcome,[9],inactive
same,outcome,[10],inactive
same,outcome,[11],inactive
same,outcome,[12],inactive
same,outcome,[14],inactive
same,outcome,[16],inactive
CC(C)c1ccc(C(=O)N=C(N)N)cc1S(C)(=O)=O,outcome,[1],inactive
same,outcome,[2],inactive
same,outcome,[3],inactive
same,outcome,[4],inactive
same,outcome,[5],inactive
same,outcome,[6],inactive
same,outcome,[7],inactive
same,outcome,[8],inactive
same,outcome,[9],inactive
same,outcome,[10],inactive
same,outcome,[11],inactive
same,outcome,[12],inactive
same,outcome,[13],inactive
same,outcome,[14],inactive
CCCc1cc(=O)[nH]c(=S)[nH]1,outcome,[1],inactive
same,outcome,[2],inactive
same,outcome,[3],inactive
same,outcome,[4],inactive
same,outcome,[5],inactive
same,outcome,[6],inactive
same,outcome,[7],inactive
same,outcome,[8],inactive
same,outcome,[9],inactive
same,outcome,[10],inactive
same,outcome,[11],inactive
same,outcome,[12],inactive
same,outcome,[13],inactive
same,outcome,[14],inactive
same,outcome,[16],inactive
